Bioassay records deposited in PubChem BioAssay by Buhrlage Lab, Dana-Farber Cancer Institute and Novartis Institutes for BioMedical Research (Cambridge, Mass).
In the library only some 12% were active in any assay of this set; here they are far more common.
USP17 inh = blocks human USP17 ubiquitin-rhodamine cleavage; purified USP17, Ub-rhodamine cleavage fluorescence, 3 h; hit rate 6.5% among 47,000; A8MUK1; inhibition, % at 50 µM
USP7 inh = blocks human USP7 ubiquitin-rhodamine cleavage. Q93009. purified USP7, Ub-rhodamine cleavage fluorescence. inhibition, % at 20 µM. hit rate 0.3% among 47,000
Target sequence (Q93009 whole entry, looked up): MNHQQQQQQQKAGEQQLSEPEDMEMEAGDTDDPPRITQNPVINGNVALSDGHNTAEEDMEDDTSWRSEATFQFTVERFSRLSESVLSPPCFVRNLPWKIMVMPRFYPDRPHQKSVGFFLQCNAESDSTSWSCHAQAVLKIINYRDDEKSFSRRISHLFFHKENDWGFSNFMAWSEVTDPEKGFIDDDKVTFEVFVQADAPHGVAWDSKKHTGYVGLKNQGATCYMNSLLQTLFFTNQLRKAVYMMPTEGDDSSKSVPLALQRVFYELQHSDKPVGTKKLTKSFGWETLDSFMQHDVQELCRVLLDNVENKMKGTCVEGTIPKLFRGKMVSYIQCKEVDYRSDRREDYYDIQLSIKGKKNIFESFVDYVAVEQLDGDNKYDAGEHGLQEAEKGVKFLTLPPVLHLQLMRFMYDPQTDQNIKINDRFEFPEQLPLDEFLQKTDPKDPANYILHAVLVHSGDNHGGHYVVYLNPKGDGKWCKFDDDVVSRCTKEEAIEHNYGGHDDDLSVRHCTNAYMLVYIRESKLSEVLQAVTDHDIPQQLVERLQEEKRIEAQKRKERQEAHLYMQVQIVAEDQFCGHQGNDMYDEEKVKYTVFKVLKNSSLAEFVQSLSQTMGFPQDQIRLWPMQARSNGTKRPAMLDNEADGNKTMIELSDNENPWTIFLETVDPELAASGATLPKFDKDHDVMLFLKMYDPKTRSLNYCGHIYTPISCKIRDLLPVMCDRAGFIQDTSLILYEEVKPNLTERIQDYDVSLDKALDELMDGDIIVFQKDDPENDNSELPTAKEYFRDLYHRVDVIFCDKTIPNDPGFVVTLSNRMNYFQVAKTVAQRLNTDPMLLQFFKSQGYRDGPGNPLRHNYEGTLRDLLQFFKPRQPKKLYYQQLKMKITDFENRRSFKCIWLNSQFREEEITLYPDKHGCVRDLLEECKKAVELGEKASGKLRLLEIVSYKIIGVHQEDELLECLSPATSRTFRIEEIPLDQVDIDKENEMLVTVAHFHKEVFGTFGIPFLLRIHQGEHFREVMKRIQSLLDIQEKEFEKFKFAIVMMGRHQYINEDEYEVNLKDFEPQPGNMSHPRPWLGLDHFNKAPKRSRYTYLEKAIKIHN
UCHL1 block = inhibitors of human UCHL1 deubiquitinase; P09936; purified UCHL1, Ub-rhodamine cleavage fluorescence; inhibition, % at 20 µM; hit rate 0.2% among 47,000; AID 1645859
USP8 inh = blocks human USP8 ubiquitin-rhodamine cleavage; P40818; purified USP8, Ub-rhodamine cleavage fluorescence, 30 min; inhibition, % at 20 µM; hit rate 4.2% among 47,000
USP30 inh = inhibitors of human USP30 deubiquitinase; purified USP30, Ub-rhodamine cleavage fluorescence; inhibition, % at 25 µM; hit rate 5.3% among 47,000; AID 1645860
USP10 inh = inhibitors of human USP10 deubiquitinase. Q14694. purified USP10, Ub-rhodamine fluorescence, 60 min. inhibition, % at 20 µM. hit rate 1.1% among 47,000
Each line names hits and unclear results; the compound was inactive in the other large screens. No stated cut-off is given here; in the data, active means inhibition above about 30%; inactive means the rest.

COc1ccc(C)cc1NC(=O)COC(=O)c1n[nH]c2ccccc12	none
COc1ccc(NC(=O)c2cc3c(C(F)(F)F)nn(C)c3s2)cc1	USP17 inh 48
O=C(CCn1cnc2cc(-c3noc(-c4ccccn4)n3)ccc21)N1CCOCC1	none
Cc1ccc(NC(=O)CNC(=O)c2cc3ccccc3o2)cc1	USP17 inh 55
COc1ccc(C(CNC(=O)Cn2cnc3ccccc3c2=O)N(C)C)cc1 (centres undefined)	none
C[C@H]1C(=O)N(C)[C@@H]2CCN(C(=O)C3CCCCC3)[C@@H]2C(=O)N1C	USP30 inh 33
Cn1cccc1C(=O)N1CCC2(CC1)CNS(=O)(=O)c1ccccc1OC2	none
Cc1nc(C2CCCNC2)nc2c1CC(=O)N2CCc1ccccc1F (centres undefined)	none
Cc1ccc2oc(=O)c(S(=O)(=O)N3CCCCC3)cc2c1	USP17 inh 61
CCc1cccc(NC(=O)Cn2c(-c3nc(C)no3)cccc2=O)c1	none
COc1cccc(CNS(=O)(=O)c2ccc3c(c2)CCCN3C(=O)C2CCC2)c1	none
CCn1c(=O)c(-c2ccc(C(=O)Nc3cc(C)ccc3OC)cc2)nc2cccnc21	USP17 inh 37
Cc1ccccc1S(=O)(=O)N1CCC(n2cnc3ccccc3c2=O)CC1	none
CCc1noc(C2(NC(=O)C(CC)c3ccccc3)CCCCC2)n1 (centres undefined)	none
Cc1ccc(S(=O)(=O)c2cnc3ccc(F)cc3c2N2CCCC2)cc1	USP30 inh 36.8
Cc1nnc(SCC(=O)c2ccc3ccccc3c2)n1Cc1ccccc1	none
CCOc1ccc(NC(=O)COC(=O)C2(c3ccc(F)cc3)CCCC2)cc1	none
O=C(c1ccc(F)c(F)c1)N1CC(C(=O)N2CCN(c3ccccn3)CC2)C1	none
CCOc1ccccc1NC(=O)Cn1c(=O)n(CCC(=O)NC2CCCC2)c(=O)c2ccccc21	USP17 inh 41
Cn1c(=O)n(Cc2ccccc2F)c(=O)c2cnc(-c3ccncc3)nc21	none
O=C(NCc1ccccn1)c1nn(C23CC4CC(CC(C4)C2)C3)cc1[N+](=O)[O-]	none
CCc1ccccc1NC(=O)c1ccc(N2C(=O)C(C)CS2(=O)=O)cc1Cl (centres undefined)	none
CCC1=C(c2ccc(C)cc2)S(=O)(=O)NC1=NCC(=O)NCc1cccc(C)c1	USP17 inh 44
COc1ccc(CCNC(=O)Cn2c(=O)c3sccc3n(Cc3cccc([N+](=O)[O-])c3)c2=O)cc1OC	USP30 inh 44, USP10 inh 32
CC(C)c1nnc(-c2ccc(=O)n(CC(=O)Nc3ccccc3)c2)o1	none (no result: USP17 inh)
CCc1nc(-c2cccc(NC(=O)C3CC(=O)N(c4ccc(C)c(C)c4)C3)c2)no1 (centres undefined)	USP17 inh 60, USP8 inh 39, USP30 inh 60
COc1ccc(/C=C(\NC(=O)c2ccc(Br)cc2)C(=O)NCCc2c(C)[nH]c3ccccc23)cc1	USP30 inh 33.7
Cc1ccccc1NC(=O)c1cc(S(=O)(=O)N2CCCCCC2)ccc1Cl	USP30 inh 63.0 (no result: USP17 inh)
CC1CC(=O)Nc2cc(S(=O)(=O)N3CCC4(CC3)OCCO4)ccc2S1 (centres undefined)	none
Cc1ccc(C)c(NC(=O)Cn2c3ncccc3c(=O)n2-c2ccccc2)c1	USP30 inh 45.3 (no result: USP17 inh)
COc1ccc(C(=O)NCC(=O)N2CCCc3ccccc32)cc1	none
COc1cccc(-c2nc3n(n2)C(c2ccncc2)C(C(N)=O)=C(C)N3)c1 (centres undefined)	USP30 inh 30
COc1cccc(NC(=O)c2ccccc2NC(=O)Cc2ccccc2OC)c1	none
COc1ccc(-c2cc3n(c2)CCc2cc(OC)c(OC)cc2-3)cc1	none
Cc1ccc(-c2nn(-c3ccc(F)cc3)c3c2cnc2cc4c(cc23)OCCO4)cc1	none
CCCc1nc2cccnc2n1C1CCN(C(=O)c2cccc(OC)c2)C1 (centres undefined)	none
O=C(Cn1cnc2ccccc2c1=O)c1c[nH]c2ccccc12	USP17 inh 47, USP30 inh 44
COc1ccc(CNC(=O)CN2C(=O)c3cccc4cccc2c34)cc1	USP17 inh 46
Cc1cccc(NC(=O)c2nc(N3CCOCC3)c3cnn(C)c3n2)c1	USP17 inh 44.2, USP30 inh 41.9
CC(C)CCNC(=O)c1ccc2c(=O)nc3c(-c4ccccc4F)n[nH]n3c2c1	none
COc1ccccc1CNC(=O)CN=C1NS(=O)(=O)C(c2ccc(C)c(C)c2)=C1C	none
CCOc1c(C)cc(S(=O)(=O)Nc2ccc3c(c2)N(C(C)=O)CC3)cc1C	USP17 inh 68 (no result: USP30 inh)
O=C(CSc1ncccc1C(=O)Nc1ccnn1Cc1cccnc1)Nc1ccc2c(c1)OCO2	USP8 inh 45
NC(=O)c1cc(NC(=O)c2ccc3ccccc3c2)cc(C(N)=O)c1	USP17 inh 66, USP30 inh 66
COc1ccc(Cl)cc1NC(=O)C1C2C(=O)N(c3ccc4c(c3)OCO4)C(=O)C2C2c3ccccc3C=CN12 (centres undefined)	none
O=C(N[C@@H]1CC[C@@H](Oc2cccc(F)c2)[C@@H](O)[C@@H]1O)c1cncnc1	none (no result: USP30 inh)
Cn1c(=O)c2c(nc(CN3CCN(c4ccccc4F)CC3)n2Cc2ccccc2Cl)n(C)c1=O	USP30 inh 31
O=C(Cn1cnc2cc([N+](=O)[O-])ccc2c1=O)c1c[nH]c2ccccc12	none
Cc1n[nH]c(C)c1CC(=O)NCc1nnc(-c2nccc3ccccc23)o1	USP17 inh 40, USP8 inh 33, USP30 inh 34
CCc1ccc(NC(=O)N2C[C@H]3C[C@H]4[C@](C2)(CN(Cc2ccncc2)S4(=O)=O)O3)cc1	none
CC(=O)c1cc(-c2ccc(F)cc2)n(CC(=O)NCc2ccc(N(C)C)cc2)c1C	none
CC(=O)c1ccccc1NC(=O)COc1ccc(-c2ccc(C#N)cc2)cc1	USP17 inh 78
CN1CCN(c2nc(N3CCCC3)c3cnn(C)c3n2)CC1	none
CC(OC(=O)c1ccc(Cl)cc1)C(=O)NCC1CCCCC1 (centres undefined)	USP30 inh 31
O=C(/C=C/c1ccco1)N1CCC(Cn2cccn2)CC1	none
COc1ccccc1N1CCN(CCCNC(=O)Cn2cnc3onc(C)c3c2=O)CC1	none
Cc1cc2nc(NC(=O)NC3CCCCC3)sc2cc1C	USP30 inh 36
Cc1nn(-c2ccccc2)c2[nH]c(=O)c(CNCc3ccc(F)cc3)cc12	USP8 inh 55.5
COc1ccccc1CNC(=O)CCn1c(=O)c2ccccc2n(Cc2ccccc2C#N)c1=O	USP17 inh 40
CCn1c(-c2nnc(SCC(=O)NCCc3nc4ccccc4[nH]3)o2)cc2ccccc21	USP17 inh 92, USP7 inh 46 (no result: USP30 inh)
CN1CCc2cc(C(=O)NCC3CC3)c(NCC3CC3)nc2CC1	none
O=C(Nc1cccc(C(F)(F)F)c1)c1ccc(-c2nc(-c3ccc(Cl)cc3Cl)cs2)cc1	USP17 inh 32
